Laboratory results: PubChem BioAssay (NCI)
About 83,000 compounds went through this panel and 20% of them were active in at least one assay; those are over-represented in the sample as a whole.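 Testing used 96-well plates and a 48-hour single-concentration exposure. Example: -40 means 40% of the starting cells died.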 Unmarked numbers belong to inactive results. The source made the active and inactive calls. How the source made its calls: active means growth percent below 10; inactive means the rest.

Experiments:
Experiment in all cases: NCI-60 one-dose screen, 48 h (100 = growth as untreated, 0 = no growth, -100 = all killed)
Conditions in all cases: 10 µM unless noted
NCI-H23 lung = system: NCI-H23 lung
NCI-H226 lung = system: NCI-H226 lung
NCI-H322M lung = system: NCI-H322M lung
HOP-62 NSCLC = system: HOP-62 NSCLC
NCI-H460 lung = system: NCI-H460 lung
HOP-92 NSCLC = system: HOP-92 NSCLC
NCI-H522 lung = system: NCI-H522 lung
A549/ATCC NSCLC = system: A549/ATCC NSCLC
786-0 renal = system: 786-0 renal
COLO 205 colon = system: COLO 205 colon
DU-145 prostate = system: DU-145 prostate
K-562 leukemia = system: K-562 leukemia
MALME-3M melanoma = system: MALME-3M melanoma
MDA-MB-231 breast = system: MDA-MB-231 breast
RXF 393 renal = system: RXF 393 renal
SF-268 CNS = system: SF-268 CNS
SF-295 CNS = system: SF-295 CNS
SF-539 CNS = system: SF-539 CNS
UACC-257 melanoma = system: UACC-257 melanoma
M14 melanoma = system: M14 melanoma

| SMILES | growth (NCI-H23 lung) | growth (NCI-H226 lung) | growth (NCI-H322M lung) | growth (HOP-62 NSCLC) | growth (NCI-H460 lung) | growth (HOP-92 NSCLC) | growth (NCI-H522 lung) | growth (A549/ATCC NSCLC) | growth (786-0 renal) | growth (COLO 205 colon) | growth (DU-145 prostate) | growth (K-562 leukemia) | growth (MALME-3M melanoma) | growth (MDA-MB-231 breast) | growth (RXF 393 renal) | growth (SF-268 CNS) | growth (SF-295 CNS) | growth (SF-539 CNS) | growth (UACC-257 melanoma) | growth (M14 melanoma) |
| --- | --- | --- | --- | --- | --- | --- | --- | --- | --- | --- | --- | --- | --- | --- | --- | --- | --- | --- | --- | --- |
| CCCn1c(=S)sc2c(NNC(C)=O)nc(C)nc21 | 99.3% | 97.1% | 101% | 78.3% | 101% | 89.4% | 90.9% | 89.1% | 92.2% | 126% | 134% | 68.8% | 101% | 103% | 98.5% | 111% | 121% | 90.6% | 91.7% | 108% |
| COc1ccc(C2[C@@H](c3ccccc3)C(=O)N2c2cc(OC)c(OC)c(OC)c2)cc1F (stereo not given in full) | 25.3% | 66.6% | 38.2% | 19.1% | 5.92% (active) | 28.1% | -34.2% (active) | 8.88% (active) | 13.9% | -48.2% (active) | 11% | 5.35% (active) | 69.1% | 32.3% | 13.5% | 31.5% | 0.875% (active) | 14.8% | 20.8% | 4.59% (active) |
| Cc1c2ccccc2nc2cc3c(cc12)[C@H]1CC[C@]2(C)C(=O)CC[C@H]2[C@@H]1CC3 | 98.5% | 91.8% | 98.5% | 105% | 97.3% | 86.9% | 81.6% | 86.5% | 98% | 109% | 106% | 90.2% | 108% | 91.6% | 101% | 89.5% | 99.9% | 96.5% | 98.3% | 102% |
| COc1cc2c(cc1OCCCN1CCN(C(=S)SCCC(C#N)(c3ccccc3)c3ccccc3)CC1)N=C[C@@H]1CCCN1C2=O | -46.7% (active) | -55.8% (active) | -62.2% (active) | 1.76% (active) | -80.3% (active) | -71% (active) | -48.3% (active) | -3.55% (active) | -94.9% (active) | -69.5% (active) | -100% (active) | -5.69% (active) | -89.3% (active) | -31.1% (active) | -92.9% (active) | -72.5% (active) | -14.2% (active) | -94.7% (active) | -45.5% (active) | -76.6% (active) |
| CCN(CC)CCCC(Cc1ccccc1)Nc1c2ccc(Cl)cc2nc2ccc(OC)cc12 (stereo not given) | 67.1% | 84.4% | 9.3% (active) | 67.3% | 28.6% | -4.73% (active) | 1.88% (active) | 39.3% | -22.6% (active) | -42.3% (active) | 62.3% | -39.2% (active) | -78.3% (active) | -31.3% (active) | -51.7% (active) | 51.9% | -37.9% (active) | -87.5% (active) | -40.8% (active) | -76.9% (active) |
| CCN(CC)CCOc1ccc2ccc(=O)oc2c1 | 106% | 106% | 88.2% | 100% | 110% | -15.1% (active) | 89.6% | 99.7% | 101% | 102% | 121% | 2.68% (active) | 105% | 99.5% | 103% | 109% | 94.3% | 101% | 93% | 94.8% |
| c1cc(OCCN2CCCCC2)ccc1CNc1ccc2nc(CCC3CCCCC3)[nH]c2c1 | 73.8% | 36.2% | 74.6% | 54.2% | 33.6% | 26.7% | 50.4% | 42.3% | -61% (active) | -66% (active) | 59.9% | -1.42% (active) | -85.9% (active) | 9.11% (active) | 11.9% | 57.6% | -38.6% (active) | -73.3% (active) | -75% (active) | -75% (active) |
| COCCn1cc(-c2csc(-c3c[nH]c4ccccc34)n2)c2cccnc21 | 42.2% | 60.9% | 61% | 38.2% | 18.8% | 55.5% | -33.6% (active) | 25% | 43.5% | -8.68% (active) | 62.3% | 18.1% | 52.3% | 35% | 72.2% | 50.1% | 25.8% | 43.5% | 45.9% | 18.6% |
| CCN(CC)C(=O)CC1=C(C)/C(=C/c2[nH]c(-c3ccc[nH]3)cc2OC)N=C1C | 34% | 20% | 37.1% | 33.1% | 9.17% (active) | -14.8% (active) | 10.1% | 4.73% (active) | -13.3% (active) | 15.9% | 34.8% | 6.08% (active) | 1.07% (active) | -0.929% (active) | 35.9% | 21.7% | -51.6% (active) | 20.6% | 5.68% (active) | -55.8% (active) |
| Cc1nc2sc(C(=O)Nc3cccc4ccccc34)c(N)c2cc1C(=O)c1ccccc1 | 40.2% | 68.3% | 62.4% | 42.5% | 7.31% (active) | 77.6% | 15.5% | 23.5% | 42.5% | -2.82% (active) | 18.3% | 9.45% (active) | 58.5% | 15.2% | 22.6% | 53.4% | 10.4% | -12.1% (active) | 72.7% | 12.4% |
| Fc1cc2[nH]ncc2c2c3c(c(-c4cn[nH]c4C(F)(F)F)nc12)CCCC3 | -12.2% (active) | 6.19% (active) | -0.0231% (active) | -1.79% (active) | 2.41% (active) | -71% (active) | -24.2% (active) | 2.17% (active) | 1.39% (active) | -45.6% (active) | 5.47% (active) | -34.5% (active) | 10.5% | 7.95% (active) | -56.2% (active) | 0.494% (active) | 5.61% (active) | -66.9% (active) | 2.49% (active) | -2.16% (active) |
| COc1ccc2[nH]cc(-c3nonc3-c3c[nH]c4ccc(Br)cc34)c2c1 | 54.1% | 74.8% | 50.5% | 33.8% | 8.13% (active) | 54% | 8.48% (active) | 35.3% | 61.4% | 32.1% | 43.8% | 7.68% (active) | 70.4% | 5.3% (active) | 76.7% | 47% | 26.1% | 56.3% | 64.2% | 31.8% |
| Cc1ccc2c(/C=C/C(=O)c3cc(CN4CCOCC4)c(O)c4nc(C)ccc34)cc(CN3CCOCC3)c(O)c2n1 | -2.24% (active) | -13% (active) | 17% | -7.03% (active) | 7.83% (active) | 30.9% | -54.8% (active) | 11.3% | -31.9% (active) | -25.8% (active) | -55.9% (active) | 1.93% (active) | 42.9% | 11.5% | -74.5% (active) | 13.2% | 23% | -29.4% (active) | 7.95% (active) | -20.1% (active) |
| CN(C)c1ccc(/C=N\NC(=O)c2ccc3nc(-c4ccc(Cl)cc4)[nH]c3c2)cc1 | 61.4% | 93.1% | 77.6% | 60.5% | 36.2% | 84.6% | 96.1% | 17.8% | 12.2% | 41.3% | 85.4% | 38.8% | 11.8% | 63.9% | 77.4% | 78.2% | 31.3% | 88% | 100% | 60.3% |
| C/C=C1/CN(CCCCC)CC[C@H]1C(=O)c1cc2ccccc2[nH]1 | 85.1% | 92.9% | 86.6% | 85.5% | 97.3% | 52.3% | 88.1% | 100% | 99.9% | 98.9% | 99% | 69.6% | 91.4% | 88.5% | 94.1% | 89.8% | 94.5% | 98.9% | 108% | 90.2% |
| COc1cc(/C=C/c2cc(/C=C/c3ccc(O)c(OC)c3)n(C(=O)Nc3ccc(Cl)cc3)n2)ccc1O | 3.16% (active) | 5.73% (active) | 22.1% | 17.1% | 9.41% (active) | -4.7% (active) | -4.94% (active) | 4.03% (active) | -2.2% (active) | 7.57% (active) | 11.7% | -7.3% (active) | 3.94% (active) | 14.3% | -53.6% (active) | 13.9% | -21.9% (active) | 0.163% (active) | 3.11% (active) | 4.04% (active) |
